# Assay outcomes as filed in PubChem BioAssay.
# PostGolgi ctrl – growth of the yeast control strain, post-Golgi counter-screen. efflux-deficient yeast background strain, growth absorbance A615, 16 h. inhibition, % at 10 µM. hit rate 5% among 98,000. AID 738
# CYP2C19 inhib – blocks human cytochrome P450 2C19. P33261. CYP2C19 Supersomes, luciferin-H EGE luminescence, 30 min. inhibition, % at 5 µM. hit rate 21% among 96,000. AID 778;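 active = CYP2C19 inhibition above a set limit at 5 µM in the primary screen, cut at about 50% in these data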;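 note: plate controls were negative control wells for no effect and 2.5 mM tranylcypromine positive control for full effect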
# PostGolgi yeast – growth inhibition of a yeast mutant, post-Golgi transport screen; inhibition, % at 10 µM; hit rate 0.9% among 98,000; post-Golgi transport phenotypic cell assay;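 note: yeast cells grown in 1536-well plates; yeast grown about 18 h at 30C before absorbance read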
# CYP2C19 act – increases human CYP2C19 enzyme activity; P33261; recombinant CYP2C19, luciferin-H EGE luminescence; hits give high values; 0 = fully inhibited enzyme, 1 = untreated enzyme; activation factor at 5 µM; 96,000 tested, under 10 active; AID 1025;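 active = activation factor of at least 2 at 5 µM in the primary screen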;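 note: 0 = wells with 2.5 mM tranylcypromine and 1 = vehicle-only wells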
# CYP2C9 activ – increases human cytochrome P450 2C9 activity; activation factor at 5 µM; hit rate 1.4% among 96,000; recombinant CYP2C9, luciferin-H conversion, luminescence; hits give high values; factor 1 = untreated enzyme, 0 = blocked; AID 1024; P11712;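 active = activation factor of 2 or more for CYP2C9 at a 5 µM dose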;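 note: 0 = sulfaphenazole-blocked wells and 1 = vehicle-only wells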
# CYP2C9 inhib – inhibitors of human CYP2C9; P11712; CYP2C9 Supersomes, luciferin-H conversion, luminescence; inhibition, % at 5 µM; hit rate 20% among 96,000;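 active = blocking of liver enzyme CYP2C9 beyond about 50% at 5 µM, limit read from the data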
# * hit, by the source's call; / = not tested or not shown. Hits are enriched below; roughly 32% of the tested compounds scored in any of these assays. Cut-off read from the data, not from the text of the source, unless noted: active = inhibition above about 30%; inactive = the rest.
SMILES,PostGolgi ctrl,CYP2C19 inhib,PostGolgi yeast,CYP2C19 act,CYP2C9 activ,CYP2C9 inhib
O=C(Cn1nc(Cc2cccnc2)c2ccccc2c1=O)N1CCC2(CC1)OCCO2,14.9,22.4,-3.0,0.8,0.2,80.2*
CCCCCSc1cc(OC)c(CCN)cc1OC,-2.6,96.5*,4.6,0,0.5,45.2
Cc1ccc(-n2nc(C)cc2NC(=O)COc2cc(C)cc3oc(=O)c4c(c23)CCC4)cc1,7.9,24.9,0.6,0.8,0.2,79.7*
Cc1ccc(-n2c(O)c(C=NC3CCCCC3N)c(=O)[nH]c2=O)cc1C (configuration not stated),-2.8,-2.9,9.8,1,1,2.0
CN(C)C(=O)Oc1ccc(Cl)c2ccccc12,21.0,73.0*,8.2,0.3,2.1*,-106.1
Cc1nonc1-c1nc(-c2nonc2N)n[nH]1,10.2,-3.5,-3.8,1,0.9,7.3
O=C(Nc1ccc(Cl)cc1)O/N=C(\c1ccccc1)c1ccccn1,14.1,17.8,1.5,0.8,0.4,56.7*
CN(C)C(=O)Oc1ccc2ccccc2c1Cl,5.6,43.9,4.2,0.6,0.9,8.8
O=c1cccc2n1CC1CC2CN(Cc2ccc3c(c2)OCO3)C1 (configuration not stated),/,57.4*,/,0.4,0.5,52.2*
COC(=O)c1ccccc1OP1(=O)COc2ccccc2OC1,-6.1,31.4,-4.8,0.7,0.7,30.0
FC(F)(F)c1ccc2c(c1)ncn2C1CCN(Cc2nnnn2C2CCCCC2)CC1,9.2,88.5*,-1.6,0.1,0.3,69.3*
OCC12CO[C@@H]3c4ccccc4[C@H](OC1)N32 (some centres not stated),-2.1,1.5,-0.2,1,1,0.6
COc1ccc(CCNCc2ccc(OC)c(OC)c2OC)cc1,-5.0,62.5*,2.6,0.4,0.9,8.3
C=CCOC(=O)C1=C(C)OC(N)=C(C#N)C12C(=O)N(CN1CCOCC1)c1ccccc12 (configuration not stated),-7.3,6.9,-4.7,0.9,1.1,-7.6
CC12CN3C(O)C(C)(C1)CC(C)(C2)C3O (configuration not stated),20.4,10.4,-5.2,0.9,1,-1.0
CCCCCCn1c(O)c(C(C)=NC)c(=O)[nH]c1=O,-0.9,82.6*,-4.2,0.2,0.4,61.1*
Fc1ccc2c(c1)nnn2C1CCN(Cc2ccccc2)CC1,-4.7,33.0,25.2,0.7,0.7,26.3
COC(=O)c1ccc(COc2cc(C)cc3oc(=O)c4c(c23)CCCC4)o1,1.2,78.6*,-1.6,0.2,0,97.6*
CC12CN3CCN(CC(C3)C1O)C2 (configuration not stated),7.4,13.2,5.2,0.9,0.9,10.1
Cc1ccc(C2N(c3cc(C)on3)C(=O)C3CCCN32)cc1 (configuration not stated),-2.6,-9.2,0.7,1.1,1,-2.8
CCCCn1c(O)c(C(C)=NC(Cc2c[nH]c3ccccc23)C(=O)OC)c(=O)[nH]c1=O (configuration not stated),1.6,95.3*,-6.4,0,0,97.3*
COP(=O)(OC)C(NC(=O)C(C)(C)C)=C(Cl)Cl,-1.2,-15.2,-5.4,1.2,1,-0.1
O=P1(Nc2ccc(F)cc2)COc2ccccc2OC1,2.8,63.8*,8.6,0.4,1.1,-11.0
CCCCN1C(=O)NC(=O)C2(Cc3c(nc4ccccn4c3=O)N3CCc4ccccc4C32)C1=O (configuration not stated),22.0,24.7,-5.0,0.8,0.7,28.4
COc1cccc(Oc2c(C)oc3cc(OC(=O)N(C)C)ccc3c2=O)c1,6.5,84.7*,-0.2,0.2,0.6,41.7
CC1(C)CN=C(NCc2ccccc2Cl)S1,0.3,64.6*,3.7,0.4,0.9,9.2
Cc1nc2cc(C(F)(F)F)ccc2n1C1CCN(Cc2nnnn2Cc2ccc3c(c2)OCO3)CC1,16.0,57.2*,14.6,0.4,0.1,92.3*
OCCN(CC#CC(O)(c1ccccc1)C1CCCC1)CCO (configuration not stated),-3.9,31.0,-4.2,0.7,1.1,-6.2
Cc1cc(C)n(CCOC(=O)C2C(C=C(Cl)Cl)C2(C)C)n1 (configuration not stated),23.8,91.8*,8.7,0.1,0.3,74.9*
COc1ccc(Nc2ncc(C(=O)N3CCC4(CC3)OCCO4)c3ccccc23)cc1,0.7,22.9,-5.6,0.8,0.9,13.9
